# A selection: hits, their analogues and other compounds. The true share with any hit is near 8%.
# FBPA coupling cs: counter-screen for Giardia aldolase inhibitors: coupling enzyme system. activity change, negative = inhibition, % at 58.2 µM, hits read low. coupling enzyme system counterscreen, AmpLite Red fluorescence. 0.67% of 290,000 active; in the data active means activity change below about -30%
#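 Compounds tested against the coupling enzymes alone at 57.5 uM final; readout was AmpLite Red fluorescence (525/598 nm) after 20 min at RT.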
# TSHR antagonist: blocks TSH signaling through the human TSH receptor. activity change, negative = inhibition, % at 11.5 µM. 0.2% of 330,000 active. AID 504810. TSHR-expressing cells, TSH-stimulated cAMP HTRF, 2 h; hits give low values. P16473;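 active means activity change below a set negative limit, meaning inhibition stronger than a set level, cut at about -70% in these data; inconclusive means activity change between two set negative limits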
# Target sequence (P16473 whole entry, looked up): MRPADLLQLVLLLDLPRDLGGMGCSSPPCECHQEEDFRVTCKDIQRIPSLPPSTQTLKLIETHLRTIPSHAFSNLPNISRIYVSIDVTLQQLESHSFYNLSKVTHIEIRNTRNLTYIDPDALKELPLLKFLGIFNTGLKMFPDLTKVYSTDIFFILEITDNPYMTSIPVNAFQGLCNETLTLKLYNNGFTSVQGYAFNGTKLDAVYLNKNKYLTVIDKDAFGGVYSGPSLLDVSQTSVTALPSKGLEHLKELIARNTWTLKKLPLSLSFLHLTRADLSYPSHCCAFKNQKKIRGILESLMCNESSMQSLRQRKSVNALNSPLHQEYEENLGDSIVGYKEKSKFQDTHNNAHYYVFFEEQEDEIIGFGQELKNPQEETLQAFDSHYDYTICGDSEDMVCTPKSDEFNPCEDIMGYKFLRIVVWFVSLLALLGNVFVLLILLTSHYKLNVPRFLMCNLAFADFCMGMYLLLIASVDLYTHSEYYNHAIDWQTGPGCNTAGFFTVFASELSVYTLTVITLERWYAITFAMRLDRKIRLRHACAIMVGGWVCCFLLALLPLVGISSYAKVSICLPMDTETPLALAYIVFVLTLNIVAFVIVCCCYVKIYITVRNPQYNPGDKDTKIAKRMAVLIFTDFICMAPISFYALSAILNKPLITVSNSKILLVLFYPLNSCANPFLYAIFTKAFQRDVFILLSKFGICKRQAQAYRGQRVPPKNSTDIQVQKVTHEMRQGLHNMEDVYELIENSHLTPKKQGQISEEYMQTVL
#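 TSHR-expressing cells were treated with compounds, then stimulated with TSH at EC80 (4nM final) for 2 hours at 37 deg C. Cellular cAMP was measured by HTRF competition between lysate cAMP and cAMP-d2 for a cryptate-labelled anti-cAMP antibody.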
# RORg inh: inhibitors of mouse ROR gamma transcriptional activity | AID 2551 | P51450 | 5.4% of 310,000 active | Potency, µM (titrated, usually from 53.6 µM), inactives show at the highest dose activity change, negative = inhibition, actives largely listed as inhibitors | Drosophila S2 Gal4-RORgamma UAS-luciferase reporter, 20 h; further: potency means the concentration at half of the fitted maximal effect; nearly all actives have a fitted effect of over 60% in size
#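 Schneider cells (Drosophila), stable Gal4 DBD–ROR gamma + UAS-luc; 1 hr cmpd preincubation; Cu2+ induction 700 uM final; 20 hr ambient; luminescence.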
# VP16 counter: counter-screen for ROR gamma inhibitors: Gal4-VP16 reporter | Potency, µM (series often up to 53.6 µM), without a hit: at the highest dose activity, negative = inhibition, most hits filed as inhibitors | AID 2546 | Drosophila S2 Gal4-VP16 UAS-luciferase, luminescence, 20 h | 3.5% of 310,000 active;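 further: Gal4-VP16 expression switched on by copper sulfate through the metallothionein promoter; potency means the concentration at half of the fitted maximal effect; nearly all actives have a fitted effect of over 50% in size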
# ELG1 DNA repair: blocks ELG1-dependent DNA repair in HEK293T cells; HEK293T ELG1-luciferase reporter, luminescence, 16 h; DNA damage induced by 5-fluorouridine; Potency, µM (doses to about 46.1 µM), for the others: at the top dose activity change, negative = inhibition, hits mostly inhibitors; 2.3% of 330,000 active; further: potency means the concentration at half of the fitted maximal effect; nearly all actives have a fitted effect of over 55% in size
#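 Cells (2,000 per well) received 5-fluorouridine plus test compound or DMSO and were incubated 16 hr at 37 °C, 5% CO2. Luciferase activity was read by luminescence 30 min after ONE-Glo addition; signal suppression marked inhibition of damage-induced ELG1 function.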
# * marks the source's active call; other numbers are inactive results; u = inconclusive; x = no result given; ! = not active in a repeat; [ ] = another dose, or the depositor's remark. Unless noted, the call rests on the fitted dose curve; in most records, active means well fitted curve in the direction sought with a large enough effect; inconclusive means small, poorly fitted or top-dose-only effect, or another doubt; inactive means no such curve, though single readings can be large; an effect the other way counts as inactive or inconclusive. On the % scale 0 is the no-effect control and ±100 the full control effect.
SMILES,FBPA coupling cs,TSHR antagonist,RORg inh,VP16 counter,ELG1 DNA repair
Cc1cc(SCC(=O)Nc2cccnc2Cl)nc2ccccc12,-0.2,7.1,-3.6%,17.3%,u
CCCCn1c(SCC(=O)Nc2nnc(C(C)C)s2)nc2c1c(=O)n(C)c(=O)n2C,-1.0,-10.5,-0.9%,-4.1%,18.4µM*
Cc1cc(Cl)cc2sc(NC(=O)c3ccco3)nc12,0.0,-7.9,-5.9%,u,u
COc1ccccc1NC(=O)C1=C(C)Nc2nc(-c3ccc(N(C)C)cc3)nn2C1c1ccncc1 (stereo not given),4.4,-8.2,u,1.3%,-27.2%
Cc1nc2ccc(NC(=O)N3CCCCC3)cc2nc1C,-3.0,-5.9,18.6%,-4.4%,u
O=C1NC(c2ccccn2)Nc2sc3c(c21)CCC3 (stereo not given),-15.5,4.7,14.1µM*,u,u
CCCN1CNC(=S)N(c2ccccc2OC)C1,0.1,7.1,u,-23.2%,11.8%
N#CCC(=O)Nc1ncc(Cc2ccccc2Cl)s1,-2.1,-4.7,12.6µM*,u,-2.5%
CCc1ccc(CN2CCCC(C(=O)N3CCCCC3)C2)cc1 (stereo not given),-1.2,-8.8,-14.1%,-6.6%,-14.9%
COc1ccc(NC(=S)Nc2ccccn2)cc1,2.6,19.6,2.82µM*,7.08µM*,u
CCCn1c(=N)n(CC(=O)c2ccc(Cl)cc2)c2ccccc21,0.2,-16.7,u,u,-7.8%
CCOC(=O)c1c(NC(=S)NCCc2ccccc2)sc2c1CC(C(C)C)OC2 (stereo not given),-3.1,-2.0,2.51µM*,1.26µM*,u
CC(=O)c1cccc(N=Nc2c(-c3ccccc3)[nH]n(-c3ccccc3)c2=O)c1,-2.6,-7.0,u,-17.1%,8.2µM*
C/C(=N\Nc1ccc2nncn2n1)c1ccc(Cl)s1,4.3,3.1,1.9%,-0.2%,1.1%
CCOc1ccccc1NC(=O)c1oc2ccccc2c1NC(=O)C1CC1,x,-9.2,-10.8%,-15.0%,-2.7%
O=C(Cc1ccccc1)N[C@H](c1ccccc1)P(=O)(O)CO,-0.5,-1.3,2.82µM*,-4.4%,9.5%
CCOC(=O)CNC(=O)CSc1nnc(NC(=O)c2ccc3c(c2)OCO3)s1,x,-6.9,7.08µM*,u,u
Cc1cc(/C=N/Nc2ccc([N+](=O)[O-])cn2)c(C)n1-c1ccccc1,-0.4,13.3,23.3%,u,u
CSCC[C@@H]1NC(=O)C/C=C\[C@@H](C)COC(=O)[C@@H](C)COC1=O,2.6,x,4.1%[10 µM],-4.1%[10 µM],x
CC(C)(C)c1ccc(S(=O)(=O)/N=C2\C=C(NS(=O)(=O)c3ccccc3)C(=O)c3ccccc32)cc1,-34.6*,-14.0,2.3%,-5.5%,u
CC1(C)CC(=O)C2=C(C1)Nc1ccccc1S2,3.6,-8.3,28.5%,-5.0%,u
COc1cc2c(cc1OC)C(SC)=NC1(CCCC1)C2,-3.5,-6.8,0.3%,-5.1%,18.9%
c1ccc2sc(NN=C3CCCCCC3)nc2c1,-0.6,-0.8,3.98µM*,u,u
Cc1ccc(CNC(=O)C2CCCN2S(=O)(=O)c2ccc(Cl)cc2)cc1 (stereo not given),-0.4,-1.2,u,-0.6%,-9.6%
CC(=O)NCCn1c(SCC(=O)NCCC2=CCCCC2)nc2ccccc2c1=O,0.7,-5.3,-5.9%,-8.5%,7.3%
SMILES,FBPA coupling cs,TSHR antagonist,RORg inh,VP16 counter,ELG1 DNA repair
COc1ccc(-c2cnc3c(-c4ccc(F)cc4)cnn3c2N)cc1,-0.1,-3.7,-33.4%,17.3%,u
COc1cc([N+](=O)[O-])cc(/C=N\NC(=O)C2COc3ccccc3O2)c1O (stereo not given),-2.9,-13.7,0.447µM*,3.16µM*,-20.4%
CNC(=O)[C@@H]1C[C@H]1[C@@H](NC(=O)OCc1ccccc1)c1ccccc1,1.9,-1.0,12.6µM*!,4.5%,u
COc1ccc(N2CCN(C(=O)c3ccc(CNS(=O)(=O)c4cccc(OC)c4)cc3)CC2)cc1,x,-14.3,u,-0.2%,-14.2%
CCCCN(CCCC)C(=O)c1cc(Cl)ccc1[N+](=O)[O-],3.1,-10.1,-2.8%,-8.3%,-0.6%
CC(C)CC(=O)Nc1ccc(Oc2ccc3c(c2)C(=O)NC3=O)cc1,0.6,-6.8,25.0%,-7.3%,-1.7%
COc1ccc(Nc2nnc(SCC3CCCCO3)s2)cc1 (stereo not given),-1.5,-7.2,24.7%,6.8%,-2.2%
C/C(CC(=O)c1ccccc1)=N\NC(=O)CC#N,6.2,5.8,3.98µM*,u,13.7%
C=CCn1c(SCC(=O)Nc2c(C)n(C)n(-c3ccccc3)c2=O)nc2scc(-c3ccccc3)c2c1=O,12.2,-3.3,11.2%,4.1%,23.1µM*
COc1cc(C(=O)NCCc2ccc(S(N)(=O)=O)cc2)ccc1OCc1c(C)noc1C,x,4.3,x,x,-7.3%
CCCCC(=O)NC(c1ccccc1)c1ccc2cccnc2c1O (stereo not given),-2.5,-3.9,1.26µM*,2.51µM*,u
COc1ccccc1NC(=O)Nc1nc(CC(=O)N2CCN(c3ccc(F)cc3)CC2)cs1,x,-17.2,x,x,16.4µM*
Cc1ccc(-c2cnc3ccccc3n2)cc1C,0.3,-2.6,10µM*,u,u
Cc1[nH]c2ccccc2c1[C@H]1[C@@H](CC#N)C1(C)C,-46.3*,26.4,18.5%,0.6%,-0.6%
Cc1ccc2nc(SCC(=O)N3CCOCC3)[nH]c2c1,-0.9,-2.3,-43.6%,u,u
O=[N+]([O-])c1ccc(/C=N/Nc2nc(N3CCOCC3)nc(N3CCOCC3)n2)cc1,2.0,-4.5,-8.2%,-9.0%,u
CC(C)(C)c1cccc(C2(O)C(=O)c3ccccc3C2=O)c1O,0.1,-9.6,-27.5%,12.6µM*,-21.8%
Cn1c(=O)c2c(nc(Oc3cccc(Br)c3)n2C)n(C)c1=O,5.7,4.4,u,-7.8%,u
S=C1NC2=C(CCC/C2=C\c2ccc(Cl)cc2)C(c2ccc(Cl)cc2)N1 (stereo not given),-3.4,2.8,14.7%,u,-22.3%
Cc1ncc(CO)c(/C=N/NC(=O)c2cc(Br)ccc2O)c1O,6.5,-0.9,-41.5%,-8.2%,16.4µM*
CN(Cc1ccc(F)cc1)C(=O)C(Cc1ccccc1)NC(=O)c1ccccc1 (stereo not given),x,-5.0,x,x,u
COc1ccccc1NS(=O)(=O)c1cccc(C(=O)N/N=C/c2cn(-c3ccccc3)nc2-c2ccccc2)c1,-2.3,2.4,1.58µM*,6.31µM*,u
COc1ccc(OC)c(-n2c(=O)c3ccccc3c3ccccc3c2=O)c1,-3.9,15.8,-42.7%,-9.2%,u
COc1ccccc1N(C)S(=O)(=O)c1ccc(C(=O)Nc2nnc(C)s2)cc1,x,x,x,x,0.8%
CCCCNc1c(-c2ccc(-c3ccc(C(C)=O)cc3)c(OC)c2)nc2cnccn12,x,-11.9,x,x,9.2µM*
